This note sets out measurements from PubChem BioAssay (NCATS).

Experiment [1] is described as follows: qHTS profiling for inhibitors of Plasmodium falciparum (3D7) proliferation (AID 743322).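 Also: infected erythrocytes exposed to compound for 72 h before lysis; 100% = DMSO vehicle wells and 0% = 0.29 µM artemisinin.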 The following applies: P. falciparum 3D7 proliferation; at 28.7 µM (top of the series). Put shortly:
(§1)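 Parasite DNA was quantified by SYBR Green I fluorescence (ex 485, em 535 nm) after overnight lysis in saponin/Triton buffer at room temperature. Cultures at 0.3% parasitemia and 2.5% hematocrit were first exposed to compound for 72 h at 37 C; signals were normalised to artemisinin (0.29 uM) and vehicle wells.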

The nature of experiment [2]: qHTS profiling for inhibitors of Plasmodium falciparum (DD2) proliferation (AID 743323). Conditions: lower = more inhibition; at 28.7 µM (top of the series). Put shortly: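 SYBR Green fluorescence (ex 485, em 535 nm) of lysed cultures gives parasite DNA content; wells normalized to artemisinin (0.29 uM) and DMSO controls. Infected red cells: 0.3% parasitemia, 2.5% hematocrit, 72 h, 37 C.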

Experiment [3] in a line: qHTS profiling of the MIPE4 collection as inhibitors of Plasmodium falciparum (3D7) proliferation (AID 743344).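 Also: scaled between DMSO vehicle wells and 0.29 µM artemisinin as full inhibition.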 Conditions: P. falciparum 3D7 in erythrocytes, SYBR Green DNA fluorescence, 72 h; at 28.5 µM (top of the series) unless noted. Put shortly:
as §1

The nature of experiment [4]: qHTS profiling of the MIPE4 collection as inhibitors of Plasmodium falciparum (DD2) proliferation (AID 743345). Conditions: P. falciparum Dd2 in erythrocytes, SYBR Green DNA, 72 h; at 28.5 µM (top of the series) unless noted. The essentials:
as §1

The nature of experiment [5]: qHTS profiling of the MIPE4 collection as inhibitors of Plasmodium falciparum (DD2) proliferation (Rep 2) (AID 743346). Conditions: P. falciparum Dd2 in erythrocytes, SYBR Green DNA, 72 h; at 28.5 µM (top of the series) unless noted. Put shortly:
as §1

Experiment [6] can be described thus: qHTS profiling of the MIPE4 collection as inhibitors of Plasmodium falciparum (HB3) proliferation (AID 743347).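 Also: plate controls were DMSO vehicle wells for no effect and artemisinin wells for full effect.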 The following applies: P. falciparum HB3 in erythrocytes, SYBR Green DNA, 72 h; at 28.5 µM (top of the series) unless noted. Put shortly:
as §1

A short description of experiment [7]: High-throughput drug toxicity screening in the BPDCN cell line Gen2.2 (AID 1224824).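 Also: cells exposed to compounds for 48 h before reading.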 Conditions: Gen2.2 BPDCN cells; at 45.8 µM (top of the series) unless noted. The essentials:
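Gen2.2 cells, 500 per well in phenol red-free RPMI with 10% FBS, exposed to compounds 48 h at 37 C, 5% CO2; viability by CellTiter-Glo luminescence. Percent activity scaled to DMSO (100%) and 9.2 uM bortezomib final (0%).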

The nature of experiment [8]: High-throughput drug toxicity screening in the BPDCN cell line Cal-1 (AID 1224825). Conditions: Cal-1 BPDCN cell viability, qHTS; at 45.8 µM (top of the series) unless noted. The essentials: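 Viability of the BPDCN line Cal-1 is measured as ATP-based luminescence (CellTiter-Glo) following 48 h incubation with compounds. Percent activity uses DMSO-treated wells as 100% and 9.2 uM bortezomib as 0%.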

For `Cc1ccc(-c2ncn(-c3ccc(Nc4nccc(-c5cccc(N6CCOCC6)c5)n4)cc3)n2)cn1`, the remaining parasite growth % (stronger effect = lower value) in experiment [1] was 3.9%. The activity, percent of control in experiment [2] was 4.15%. Also, in experiment [3], the parasite growth, % of DMSO control worked out at 5.55%. In experiment [4], the parasite growth remaining, % of DMSO control (lower = more inhibition) is 6.69%. Besides, the parasite growth, % of control (lower = inhibition) in experiment [5] was found to be 11.5%. In experiment [6], this molecule yielded a growth, % of control of 8.45%. Further, the cell viability, % of control (lower = more cytotoxic) in experiment [7] turned out to be 5.12%. The molecule also came in with a viability (% of control) in experiment [8] of 3.62%.

Turning to `Cc1cc(Nc2cc(NC(=O)c3c(Cl)cccc3Cl)ccn2)nc(N)n1`, the remaining parasite growth % (stronger effect = lower value) in experiment [1] is 0.674%. Further, the activity, percent of control in experiment [2] was 6.07%. Besides, the parasite growth, % of DMSO control in experiment [3] turned out to be 5.6%. Besides, the parasite growth remaining, % of DMSO control (lower = more inhibition) in experiment [4] was 6.82%. The parasite growth, % of control (lower = inhibition) in experiment [5] was 10.1%. Moreover, the growth, % of control in experiment [6] was 8.82%. The cell viability, % of control (lower = more cytotoxic) in experiment [7] was determined as 12.1%. In addition, in experiment [8], the viability (% of control) amounted to 8.08%.

With `O=C(O)c1ccc2c(c1)nc(Nc1cccc(Cl)c1)c1ccncc12`, the remaining parasite growth % (stronger effect = lower value) in experiment [1] amounted to 9.86%. The activity, percent of control in experiment [2] is 12.2%. The same molecule yielded a parasite growth, % of DMSO control in experiment [3] of 6.23%. Also, in experiment [4], the parasite growth remaining, % of DMSO control (lower = more inhibition) is 9%. The molecule further gave a parasite growth, % of control (lower = inhibition) in experiment [5] of 9.96%. In experiment [6], this molecule displayed a growth, % of control of 4.4%. Besides, the cell viability, % of control (lower = more cytotoxic) in experiment [7] was found to be 84.5%. The viability (% of control) in experiment [8] was found to be 72.1%.

Regarding `COc1cc2ncn(-c3cc(OCc4ccccc4C(F)(F)F)c(C(N)=O)s3)c2cc1OC`, the remaining parasite growth % (stronger effect = lower value) in experiment [1] turned out to be 18.7%. In experiment [2], the activity, percent of control stood at 43.8%. The same molecule gave a parasite growth, % of DMSO control in experiment [3] of 41.3%. In experiment [4], the parasite growth remaining, % of DMSO control (lower = more inhibition) is 65%. In experiment [5], this molecule came in with a parasite growth, % of control (lower = inhibition) of 44.3%. For the same molecule, the growth, % of control in experiment [6] came out at 35.9%. Further, the cell viability, % of control (lower = more cytotoxic) in experiment [7] stood at 43.1%. The molecule further came in with a viability (% of control) in experiment [8] of 4.46%.

Consider `c1nc2nc(Nc3ccc(N4CCOCC4)cc3)nc(NC3CCCCC3)c2[nH]1`, for which the remaining parasite growth % (stronger effect = lower value) in experiment [1] came to 4.62%. Besides, the activity, percent of control in experiment [2] was 13.5%. Further, the parasite growth remaining, % of DMSO control (lower = more inhibition) in experiment [4] was 31.3%. This molecule also displayed a parasite growth, % of control (lower = inhibition) in experiment [5] of 10.2%. Moreover, in experiment [6], the growth, % of control was 4.57%. Besides, in experiment [7], the cell viability, % of control (lower = more cytotoxic) is 9.78%. This molecule also registered a viability (% of control) in experiment [8] of 8.54%.

For `Cn1cncc1[C@@](N)(c1ccc(Cl)cc1)c1ccc2c(c1)c(-c1cccc(Cl)c1)cc(=O)n2C`, the remaining parasite growth % (stronger effect = lower value) in experiment [1] was -0.555%. For the same molecule, in experiment [2], the activity, percent of control was found to be 5.8%. The molecule further returned a parasite growth, % of DMSO control in experiment [3] of 6.1%. In addition, in experiment [5], the parasite growth, % of control (lower = inhibition) was determined as 20.3%. The growth, % of control in experiment [6] was 5%. In addition, in experiment [7], the cell viability, % of control (lower = more cytotoxic) came out at 3.19%. The molecule further returned a viability (% of control) in experiment [8] of 2.26%.

Regarding `CCCCc1nc2cc(C=CC(=O)NO)ccc2n1CCN(CC)CC`, the remaining parasite growth % (stronger effect = lower value) in experiment [1] is -0.311%. Besides, in experiment [2], the activity, percent of control was -0.413%. In addition, the parasite growth remaining, % of DMSO control (lower = more inhibition) in experiment [4] is 7.36%. Also, the parasite growth, % of control (lower = inhibition) in experiment [5] stood at 7.61%. Also, the cell viability, % of control (lower = more cytotoxic) in experiment [7] was 53.2%. The molecule also registered a viability (% of control) in experiment [8] of 7.58%.

`COc1cc(Nc2ncc(F)c(Nc3ccc4c(n3)N(COP(=O)(O)O)C(=O)C(C)(C)O4)n2)cc(OC)c1OC` came in with a parasite growth, % of DMSO control in experiment [3] of 19.5%. Further, the parasite growth remaining, % of DMSO control (lower = more inhibition) in experiment [4] was 87.2%. This molecule also displayed a parasite growth, % of control (lower = inhibition) in experiment [5] of 22.9%. For the same molecule, the cell viability, % of control (lower = more cytotoxic) in experiment [7] was 56.3%. In experiment [8], this molecule gave a viability (% of control) of 10.3%.

Turning to `Cc1c(C)n(Cc2ccc(-c3ccccc3C(=O)O)cc2)c2ccc(C(=O)N[C@@H](C)c3ccc([N+](=O)[O-])cc3)cc12`, the parasite growth, % of DMSO control in experiment [3] worked out at 25.4%. The parasite growth remaining, % of DMSO control (lower = more inhibition) in experiment [4] worked out at 30.3%. The cell viability, % of control (lower = more cytotoxic) in experiment [7] is 21.6%. In addition, the viability (% of control) in experiment [8] was 8.82%.

Regarding `Cc1nc2ccc(CN(C)c3ccc(C(=O)N[C@@H](CCC(=O)O)C(=O)O)s3)cc2c(=O)[nH]1`, the parasite growth, % of DMSO control in experiment [3] worked out at 211%. For the same molecule, the parasite growth remaining, % of DMSO control (lower = more inhibition) in experiment [4] was 106%. Moreover, the parasite growth, % of control (lower = inhibition) in experiment [5] worked out at 54.1%. For the same molecule, the growth, % of control in experiment [6] is 424%. For the same molecule, in experiment [7], the cell viability, % of control (lower = more cytotoxic) is 185%. Also, in experiment [8], the viability (% of control) is 32.8%.
